Compound activity from PubChem.
ALDH1A1 block = inhibitors of human aldehyde dehydrogenase 1A1; Purified ALDH1A1, NADH fluorescence, propionaldehyde substrate; Potency, µM (titrated, usually from 75.3 µM), for the others: top-dose activity, negative = inhibition, hits mostly inhibitors; AID 1030; hit rate 7.3% among 220,000; P00352;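 further: potency means the concentration at half of the fitted maximal effect; plate controls were no enzyme wells and a reference inhibitor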
HPGD block = inhibitors of human 15-hydroxyprostaglandin dehydrogenase (HPGD) | P15428 | purified HPGD, NADH fluorescence kinetic, PGE2 substrate | Potency, µM, for the others: top-dose activity change, negative = inhibition, actives largely listed as inhibitors | hit rate 4.3% among 150,000; further: potency means the concentration at half of the fitted maximal effect
Target sequence (P15428 whole entry, looked up): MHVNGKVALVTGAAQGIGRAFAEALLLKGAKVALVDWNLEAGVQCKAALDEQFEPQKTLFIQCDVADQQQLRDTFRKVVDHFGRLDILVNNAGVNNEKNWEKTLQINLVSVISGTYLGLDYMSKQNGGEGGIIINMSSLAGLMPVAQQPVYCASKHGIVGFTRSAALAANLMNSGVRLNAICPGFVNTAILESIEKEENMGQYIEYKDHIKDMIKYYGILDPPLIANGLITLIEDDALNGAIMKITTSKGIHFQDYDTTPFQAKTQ
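20 nM HPGD preincubated 15 min at room temperature with compound in 50 mM Tris-HCl pH 8, 0.01% Tween 20. Started with 1 mM NAD+ and 30 uM prostaglandin E2; NADH fluorescence (360/450 nm) read 5 times over 30-s intervals, last minus first.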
IMPase inh = membrane-permeable compound that blocks inositol monophosphatase; CHO-M1 cells, IP1 accumulation, HTRF TR-FRET ratio; inhibition (IP1 accumulation), % at 46.1 µM; 120,000 tested, under 10 active; AID 901; active means well fitted curve in the direction sought with a large enough effect in the signal ratio, not every such curve was filed as active; inconclusive means small, poorly fitted or top-dose-only effect, or a change in a side signal; inactive means no such curve, though single readings can be large or run the other way; the % refers to the signal ratio;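 further: cells stimulated with carbachol in lithium chloride buffer; plate controls were DMSO basal wells for no effect and reference inhibitor wells for full effect; higher means more IMPase inhibition seen as more IP1 and lower FRET ratio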
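Cellular IMPase inhibition is scored as a rise in cytosolic IP1, detected by competitive TR-FRET between d2-labelled IP1 and a europium anti-IP1 antibody. M1-expressing CHO cells were stimulated with carbachol for 30 min at 37C, with lithium (50 mM LiCl) present in the buffer.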
* marks the source's active call; other numbers are inactive results; u = inconclusive; x = no result shown; [ ] = dose if it differs, or a comment. Compounds with a hit are over-represented: about 9% of the library has one in this group of screens. Unless noted, the call rests on the fitted dose curve; in most records, active means well fitted inhibition curve with a large enough effect (not every such curve was filed as active); inconclusive means small, poorly fitted or top-dose-only effect, or another doubt; inactive means no such curve, though single readings can be large or run the other way. Unless noted, on the % scale 0 is the no-effect control and ±100 the full control effect.

SMILES	ALDH1A1 block	HPGD block	IMPase inh
CC(C)=CCC[C@](C)(O)C1CC=C(C)CC1 (stereo partly specified)	-13%	-8%	x
CCCN1CCC(N(C)CCc2ccc(OC)c(OC)c2)CC1	5%	-4%	14
Cc1cccc(C)c1NC(=O)CNc1ncnc2sc(C)c(C)c12	10%	-2%	-6
Cc1ccc(CN(C(=O)c2ccco2)C(C(=O)NC2CCCC2)c2cccnc2)cc1 (stereo unspecified)	-9%	x	x
O=C(c1ccncc1)N1CCC2(CC1)CCN(c1ccccc1)CC2	-16%	-4%	x
COc1ccc(CCN2C(=O)CC(NCCc3ccc(S(N)(=O)=O)cc3)C2=O)cc1OC (stereo unspecified)	10µM*	-2%	-1
Cc1ccc(O)c(N)c1	u	-9%	x
COc1ccc(CN(CC2CCC(C(=O)O)CC2)C(=S)Nc2cc(C)ccc2C)cc1 (stereo unspecified)	3.5µM*	x	x
O=S(=O)(c1ccc(S(=O)(=O)N(Cc2cccs2)CC2CCCO2)cc1)N1CCCCC1 (stereo unspecified)	7.9µM*	-4%	7
COc1ccc(-c2cc(=O)oc3cc(OC(=O)C4CCCCC4)ccc23)cc1	-3%	u	x
CCN(CC)C(=O)C(Cc1ccccc1)N1C(=O)c2ccccc2C1=O (stereo unspecified)	2%	-3%	3
C[C@](N)(COP(=O)(O)O)C(=O)O	5%	-8%	2
CCOC(=O)c1ccc(-n2c(O)c(/C=N/NC(=O)C3COc4ccccc4O3)c3ccccc3c2=O)cc1 (stereo unspecified)	-15%	u	-1
CCOc1ccc(NC(=O)CN2CCN(CC(=O)Nc3cccc(F)c3)CC2)cc1	18µM*	7%	-5
N#CC(CC(=O)O)=C(c1ccccc1)c1ccccc1	4%[13.5 µM]	-25%	x
O=C(NCc1ccncc1)Nc1cccc([N+](=O)[O-])c1	7%	x	x
O=C(CCCOc1ccc(Cl)cc1Cl)n1nnc2ccccc21	8%	8.9µM*	-18
CN(C)S(=O)(=O)c1ccc(NC(=O)c2ccncc2)cc1	0%	x	x
O=C(NCc1cccnc1)c1cc(Sc2ccccc2Cl)nc2ccccc12	7.9µM*	-7%	x
O=[N+]([O-])c1ccc(N/N=C/c2cccc(O)c2O)c(S(=O)(=O)N2CCOCC2)c1	-9%	x	x
CNC(=O)CSc1nc2c(c(=O)n(C)c(=O)n2C)n1Cc1ccc(C)cc1	-4%	-16%	-6
CC(=O)c1ccc(NC(=O)/C(Cl)=C/c2ccccc2)cc1	-3%	x	x
O=C(CN(Cc1ccc2c(c1)OCO2)C(=O)CNS(=O)(=O)c1ccccc1)NCc1ccco1	4.5µM*	-9%	-2
CC(Sc1nc2ccccc2s1)C(=O)NC1CCCc2ccccc21 (stereo unspecified)	13µM*	-4%	9
Cc1c(Cl)cccc1N(Cc1ccc(C(=O)O)cc1)S(=O)(=O)c1ccccc1	2%	x	x
SMILES	ALDH1A1 block	HPGD block	IMPase inh
CO/N=C(\C)CCN1CCc2nc(-c3ccccc3)c(-c3ccccc3)cc2C1	13%[13.5 µM]	x	x
CCC(C)(C)NC(=O)C(c1ccc(C)cc1)N(Cc1ccco1)C(=O)CCC(=O)Nc1nccs1 (stereo unspecified)	-2%	-8%	-3
CCOc1ccc(N=Nc2c(=O)[nH]n3c(=O)c4c([nH]c23)CCCC4)cc1	4%	u	x
CCOC(=O)c1ccccc1NC(=O)CN(c1ccccc1OC)S(C)(=O)=O	-2%	-13%	12
COc1cccc(NC(=O)N2CCN(c3nnnn3-c3ccccc3)CC2)c1	6.3µM*	x	x
Cc1cc(SCC(=O)N/N=C/c2ccc(O)c(O)c2O)c(C)cc1Br	4.5µM*	10µM*	2
O=C1NC2(O)C(=O)c3ccccc3C2(O)N1 (stereo unspecified)	4%	x	x
COc1ccc(C2NC(=S)N(c3ccccc3)C(C)=C2C(=O)Nc2ccccc2)cc1 (stereo unspecified)	2µM*	-16%	-2
C/C(=N\NC(=O)OC(C)(C)C)c1ccccc1Br	1%	x	x
CC(C)(C)Nc1nc(N2CCCC2)nc(N2CCCC2)n1	0.5µM*	-6%	3
FC(F)(F)c1cc(CO[C@@H]2CCCN[C@H]2c2ccccc2)cc(C(F)(F)F)c1	x	x	2
CC(/C=N/NC(=O)CSc1nnc(SCc2ccccc2)s1)=C\c1ccco1	u	-16%	x
N#Cc1c(NC(=O)CSc2nc(N)cc(=O)[nH]2)sc2c1CCCCCC2	2%	-6%	1
COc1ccc2cc(C(c3nnnn3Cc3ccccc3)N3CCCCCC3)c(=O)[nH]c2c1 (stereo unspecified)	14µM*	-8%	u
N[C@]1(C(=O)O)CCc2cc(P(=O)(O)O)ccc21	-15%	1%	1
